# According to PubChem BioAssay (EPA / NIEHS):
# Results filed as inconclusive are left out. Calls of active or inactive are those of the source. The calls were made as follows, unless noted: active = hit-call score of the fitted dose curve at least 0.9, where 1 is the maximum; inconclusive = response in the unintended direction; inactive = score below 0.9.
# Assays:
# [1] = biological target: human Phosphoinositide 3-kinase alpha (PI3Ka), PIK3CA (gene 5290) (UniProt P42336); experiment: NVS_ENZ_hPI3Ka: NovaScreen (NVS) Enzymatic Assay for human Phosphoinositide 3-kinase alpha (PI3Ka) (AID 2283196)
# In short: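 Recombinant human PI3Kα with fluorescent substrate, 1 h, product separated by electrophoretic mobility shift; 25 uM duplicate screen, hits (e.g., 30% inhibition) retested singly up to 50 uM; loss of signal vs DMSO.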
# [2] = biological target: human Norepinephrine Transporter (NET), SLC6A2 (gene 6530) (UniProt P23975); experiment: NVS_TR_hNET: NovaScreen (NVS) Transporter Assay for human Norepinephrine Transporter (NET) (AID 2283377);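 as to AC50: displacement of radioligand from human NET seen as loss of scintillation signal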
# In short: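 Cell-free radioligand binding using CHO-derived membrane protein expressing human NET, read by filter scintillation counting 1 h after dosing; loss of signal vs DMSO. Initial duplicate screen at 25 uM, actives retested in concentration series.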
# [3] = biological target: human Peroxisome Proliferator-activated Receptor alpha (PPARa), PPARA (gene 5465) (UniProt Q07869); experiment: NVS_NR_hPPARa: NovaScreen (NVS) Nuclear Receptor Binding Assay for human Peroxisome Proliferator-activated Receptor alpha (PPARa) (AID 2283359);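 also: activity means loss of TR-FRET signal versus DMSO baseline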
# In short: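 Cell-free TR-FRET binding assay with extracted PPARα protein, read 1 h after dosing. Primary screen in duplicate at 25 uM, with actives retested in concentration series. Loss of signal versus DMSO.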
# [4] = biological target: chimpanzee Androgen Receptor (AR), AR (gene 747460) (UniProt O97775); experiment: NVS_NR_cAR: NovaScreen (NVS) Nuclear Receptor Binding Assay for chimpanzee Androgen Receptor (AR) (AID 2283346);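 also: radioligand displacement from AR measured by scintillation counting in a cell-free assay; a loss of bound radioligand signal versus DMSO counts as binding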
# In short: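 Radioligand binding to chimpanzee AR expressed in Sf9/Sf21 cells, cell-free, measured 72 h after dosing by lysate-based scintillation counting. Loss of signal vs DMSO; initial duplicate screen at 25 uM, actives retested in concentration series.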
# [5] = CCTE_Simmons_CellTiterGLO_HEK293T: Viability Assessment in CCTE's Assays for Thyroperoxidase (TPO) Inhibition, Simmons Lab (AID 2283665);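 as to AC50: cells exposed to compound for 24 h before readout; actives reduce ATP signal below DMSO vehicle meaning cytotoxicity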
# In short: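 HEK293T cells in DMEM with 1% FBS, dosed 24 h at 37C with 8 concentrations, 5 nM–87.5 uM final, 0.5% DMSO. ATP measured by CellTiter Glo luminescence; loss of signal vs DMSO, three biological replicates.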
# [6] = CPHEA_Stoker_NIS_Cytotoxicity: Cytotoxicity Assessment for CPHEA's Radioactive Iodide Uptake (RAIU) Assay for Sodium/Iodide Symporter (NIS) Inhibition, Stoker and Laws Labs (AID 2283897)
# In short: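 hNIS-HEK293T-EPA cells, human NIS expressed in HEK293T, treated 2 h with chemicals (0.001–100 uM, 0.5% final DMSO). ATP content read by CellTiter-Glo luminescence; loss of signal analysed relative to DMSO.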
# [7] = CCTE_Shafer_MEA_acute_firing_rate_mean: CCTE's Neural Acute Assay for Mean Firing Rate, Shafer Lab (AID 2284009; active = hit-call score of the fitted dose curve at least 0.9, where 1 is the maximum; inactive = score below 0.9;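 also: analyzed for loss of signal so actives lower firing rate relative to DMSO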)
# In short: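 Rat primary cortical neurons on 48-well MEA plates, dosed at 0.03-40 uM on DIV 13 or 15; 40 min spontaneous activity recorded at 37 C before and after compound. Spike rate per electrode averaged per well, expressed as percent change from baseline.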
# [8] = CCTE_Shafer_MEA_acute_burst_number: CCTE's Neural Acute Assay for Single-Electrode Bursts, Shafer Lab (AID 2284013; active = hit-call score of the fitted dose curve at least 0.9, where 1 is the maximum; inactive = score below 0.9)
# In short: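 Primary rat cortical neurons on 16-electrode MEA wells, treated on DIV 13 or 15 with compound at 0.03-40 uM. Single-electrode burst count from 40-min recordings at 37 C before and after exposure; percent change from baseline per well, DMSO negative control.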
# [9] = CCTE_Shafer_MEA_acute_burst_duration_mean: CCTE's Neural Acute Assay for Mean Burst Duration, Shafer Lab (AID 2284014; active = hit-call score of the fitted dose curve at least 0.9, where 1 is the maximum; inactive = score below 0.9;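 also: hits are decreases in mean burst duration relative to DMSO controls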)
# In short: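 Rat primary cortical neurons on 48-well MEA, treated at DIV 13 or 15 with 0.03-40 uM in at least 3 wells. Value is percent change in mean burst duration, comparing 40 min recordings at 37 C before and during exposure.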
# [10] = CCTE_Shafer_MEA_acute_per_burst_spike_number_mean: CCTE's Neural Acute Assay for Average Number of Spikes Per Burst, Shafer Lab (AID 2284015; active = hit-call score of the fitted dose curve at least 0.9, where 1 is the maximum; inactive = score below 0.9;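 also: hits are decreases in mean spikes per burst versus baseline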)
# In short: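 Rat primary cortical neurons on 48-well MEAs (DIV 13 or 15) were treated with 0.03-40 uM compound at 37 C. Mean spikes per burst over 40 min were recorded before and after exposure and expressed as percent change from baseline, relative to DMSO.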
# [11] = CCTE_Shafer_MEA_acute_interburst_interval_mean: CCTE's Neural Acute Assay for Mean Interburst Interval, Shafer Lab (AID 2284016; active = hit-call score of the fitted dose curve at least 0.9, where 1 is the maximum; inactive = score below 0.9;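 also: percent change of mean interburst interval versus each well's own pre-dose baseline; curves fitted for decrease in interburst interval relative to DMSO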)
# In short: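 Rat primary cortical neurons on 48-well MEAs at DIV 13 or 15 were exposed acutely to 0.03-40 uM. Spikes detected at 8x rms noise, 37 C. Mean interburst interval from 40 min recordings expressed as percent change from 40 min pre-treatment baseline.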
# [12] = CCTE_Shafer_MEA_acute_burst_percentage_mean: CCTE's Neural Acute Assay for Percentage of Spikes in a Burst, Shafer Lab (AID 2284017; active = hit-call score of the fitted dose curve at least 0.9, where 1 is the maximum; inactive = score below 0.9;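 also: curve fitted for loss of signal so potency reflects decreased burst percentage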)
# In short: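 Primary rat cortical neurons on 48-well MEA plates, treated on DIV 13 or 15 at 0.03-40 uM. Spikes detected at 8x rms noise at 37C; percent change from 40-min baseline to 40-min post-dose recording, fitted versus DMSO.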
# [13] = CCTE_Shafer_MEA_acute_burst_percentage_std: CCTE's Neural Acute Assay for Standard Deviation of Burst Percentage, Shafer Lab (AID 2284018; active = hit-call score of the fitted dose curve at least 0.9, where 1 is the maximum; inactive = score below 0.9;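 also: fitted in the negative direction so actives lower burst percentage SD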)
# In short: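 Rat primary cortical neurons on 48-well MEAs, DIV 13 or 15, 37 C. 40-min baseline then 40-min recording with compound (0.03-40 uM); well-level SD of per-electrode burst spike percentage, expressed as percent change from baseline.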
# [14] = CCTE_Shafer_MEA_acute_per_network_burst_spike_number_std: CCTE's Neural Acute Assay for Standard Deviation of Number of Spikes in a Network Burst, Shafer Lab (AID 2284020; active = hit-call score of the fitted dose curve at least 0.9, where 1 is the maximum; inactive = score below 0.9;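 also: fitted for decrease in spike-number SD versus DMSO so actives lower it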)
# In short: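 Rat primary cortical neurons on 48-well MEA (16 electrodes/well), treated DIV 13 or 15 at 0.03-40 uM, ≥3 wells per compound. 40 min recordings at 37 C before and after dosing; value is percent change in network-burst spike-number SD, negative direction vs DMSO.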
# [15] = CCTE_Shafer_MEA_acute_per_network_burst_electrodes_number_mean: CCTE's Neural Acute Assay for Mean Number of Electrodes in a Network Burst, Shafer Lab (AID 2284021; active = hit-call score of the fitted dose curve at least 0.9, where 1 is the maximum; inactive = score below 0.9;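 also: curves fitted for decreases only so hits reduce electrodes per burst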)
# In short: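 Rat primary cortical neurons on 48-well MEAs, DIV 13 or 15, were treated at 0.03-40 uM. Spikes were detected at 8x rms noise and recorded at 37 C. The mean electrodes per network burst in a 40 min exposure recording was expressed as percent change from a 40 min baseline.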
# [16] = CCTE_Shafer_MEA_acute_network_burst_percentage: CCTE's Neural Acute Assay for Percentage of Network Bursts, Shafer Lab (AID 2284022; active = hit-call score of the fitted dose curve at least 0.9, where 1 is the maximum; inactive = score below 0.9;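 also: curves fitted for loss so actives lower network burst percentage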)
# In short: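 Rat primary cortical neuron networks on 48-well MEA plates, DIV 13 or 15, treated acutely with compound (0.03-40 uM, at least three wells). Percent of spikes within network bursts compared between 40-min recordings before and during exposure at 37 C, expressed as percent change.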
# [17] = CCTE_Shafer_MEA_acute_cross_correlation_area: CCTE's Neural Acute Assay for Area of Cross Correlation, Shafer Lab (AID 2284024; active = hit-call score of the fitted dose curve at least 0.9, where 1 is the maximum; inactive = score below 0.9;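 also: curves fitted for loss of cross-correlation area so actives lower synchrony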)
# In short: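 Rat primary cortical neurons on 48-well MEA, DIV 13 or 15; compounds 0.03-40 uM. Baseline and post-exposure 40 min recordings at 37 C; percent change in area under pooled inter-electrode cross-correlation near zero lag, relative to DMSO.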
# [18] = CCTE_Shafer_MEA_acute_cross_correlation_HWHM: CCTE's Neural Acute Assay for Cross Correlation at Half Width at Half Maximum, Shafer Lab (AID 2284026; active = hit-call score of the fitted dose curve at least 0.9, where 1 is the maximum; inactive = score below 0.9;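 also: percent change per well from pre-dose baseline in spike cross-correlogram half width; hits are a decrease in cross-correlogram half width relative to DMSO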;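 as to outcome: spontaneous network firing of rat primary cortical neurons on multiwell microelectrode arrays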)
# In short: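 Rat primary cortical neurons on 48-well MEA plates; 40-min baseline and 40-min post-exposure recordings at 37 C on DIV 13 or 15, compounds 0.03-40 uM. Spikes detected at 8x rms noise; percent change in cross-correlogram HWHM per well vs baseline.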
# [19] = CCTE_Shafer_MEA_acute_LDH: CCTE's Lactate Dehydrogenase Assay for Cytotoxicity in the Neural Acute Assay, Shafer Lab (AID 2284086);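 also: active means LDH release rises above DMSO vehicle level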
# In short: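 Medium from rat cortical neuron MEA cultures sampled right after the 40 min compound-exposure recording; released LDH measured by absorbance at 490 nm. Analyzed as signal gain relative to DMSO.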
# [20] = biological target: Estrogen receptor (Homo sapiens) (UniProt P03372); experiment: OT_ER_ERaERa_1440: Odyssey Thera (OT) 24-hour HEK293T Protein-Complementation Assay for Estrogen Receptor-alpha/-alpha Homodimer (AID 2283349);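 also: hits raise fluorescence above DMSO for agonists and antagonists alike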
# In short: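 HEK293T cells stably expressing the human ER alpha ligand-binding domain (aa 310-547) as a homodimer PCA were dosed for 24 hours. Fluorescence intensity was read by laser scanning cytometry, and gain of signal was fitted relative to DMSO vehicle.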
# Estrogen receptor (Homo sapiens), sequence (P03372 whole entry, looked up, the tested form may be a part): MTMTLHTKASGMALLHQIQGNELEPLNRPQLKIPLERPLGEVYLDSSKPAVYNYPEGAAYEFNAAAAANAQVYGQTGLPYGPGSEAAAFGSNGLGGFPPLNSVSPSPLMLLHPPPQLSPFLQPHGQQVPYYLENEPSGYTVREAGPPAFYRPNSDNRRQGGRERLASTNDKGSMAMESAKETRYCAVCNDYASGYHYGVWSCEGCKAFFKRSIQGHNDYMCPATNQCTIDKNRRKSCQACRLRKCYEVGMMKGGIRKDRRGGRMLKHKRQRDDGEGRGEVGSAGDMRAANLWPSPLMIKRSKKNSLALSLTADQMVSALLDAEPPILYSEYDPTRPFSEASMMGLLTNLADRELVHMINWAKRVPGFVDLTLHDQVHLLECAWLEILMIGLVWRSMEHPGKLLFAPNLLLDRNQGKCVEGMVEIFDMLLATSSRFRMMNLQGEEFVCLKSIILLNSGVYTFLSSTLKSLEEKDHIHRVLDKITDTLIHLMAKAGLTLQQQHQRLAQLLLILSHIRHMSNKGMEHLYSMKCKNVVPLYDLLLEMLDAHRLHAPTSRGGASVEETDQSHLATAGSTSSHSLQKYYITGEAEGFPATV
# human Phosphoinositide 3-kinase alpha (PI3Ka), PIK3CA (gene 5290), sequence (P42336 whole entry, looked up): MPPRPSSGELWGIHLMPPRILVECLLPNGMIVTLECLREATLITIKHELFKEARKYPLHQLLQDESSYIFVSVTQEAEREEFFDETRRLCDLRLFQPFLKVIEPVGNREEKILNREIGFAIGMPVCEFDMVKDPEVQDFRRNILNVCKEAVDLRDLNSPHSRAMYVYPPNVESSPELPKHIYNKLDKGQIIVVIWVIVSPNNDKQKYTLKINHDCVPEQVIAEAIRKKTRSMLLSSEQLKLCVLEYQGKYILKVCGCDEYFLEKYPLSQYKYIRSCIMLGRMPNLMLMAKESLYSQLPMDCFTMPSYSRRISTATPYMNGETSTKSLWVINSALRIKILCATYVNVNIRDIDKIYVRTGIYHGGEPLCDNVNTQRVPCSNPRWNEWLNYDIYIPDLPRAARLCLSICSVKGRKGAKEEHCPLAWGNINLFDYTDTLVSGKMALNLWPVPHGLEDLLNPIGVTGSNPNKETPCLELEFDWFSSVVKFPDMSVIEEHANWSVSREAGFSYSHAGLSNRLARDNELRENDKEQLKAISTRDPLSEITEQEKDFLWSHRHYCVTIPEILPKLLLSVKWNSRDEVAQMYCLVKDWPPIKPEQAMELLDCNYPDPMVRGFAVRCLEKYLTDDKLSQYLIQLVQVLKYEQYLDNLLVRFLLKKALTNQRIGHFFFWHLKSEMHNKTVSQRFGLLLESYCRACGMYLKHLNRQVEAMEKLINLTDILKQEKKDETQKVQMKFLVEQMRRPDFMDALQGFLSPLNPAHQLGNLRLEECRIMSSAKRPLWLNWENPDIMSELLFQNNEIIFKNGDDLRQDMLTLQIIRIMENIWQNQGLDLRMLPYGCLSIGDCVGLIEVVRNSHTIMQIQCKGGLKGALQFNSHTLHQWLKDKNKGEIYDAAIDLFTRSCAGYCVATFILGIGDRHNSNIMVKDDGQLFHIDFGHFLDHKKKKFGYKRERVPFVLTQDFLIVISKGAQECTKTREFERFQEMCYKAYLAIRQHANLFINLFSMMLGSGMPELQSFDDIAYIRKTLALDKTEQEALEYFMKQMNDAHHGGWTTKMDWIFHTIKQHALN
# human Norepinephrine Transporter (NET), SLC6A2 (gene 6530), sequence (P23975 whole entry, looked up): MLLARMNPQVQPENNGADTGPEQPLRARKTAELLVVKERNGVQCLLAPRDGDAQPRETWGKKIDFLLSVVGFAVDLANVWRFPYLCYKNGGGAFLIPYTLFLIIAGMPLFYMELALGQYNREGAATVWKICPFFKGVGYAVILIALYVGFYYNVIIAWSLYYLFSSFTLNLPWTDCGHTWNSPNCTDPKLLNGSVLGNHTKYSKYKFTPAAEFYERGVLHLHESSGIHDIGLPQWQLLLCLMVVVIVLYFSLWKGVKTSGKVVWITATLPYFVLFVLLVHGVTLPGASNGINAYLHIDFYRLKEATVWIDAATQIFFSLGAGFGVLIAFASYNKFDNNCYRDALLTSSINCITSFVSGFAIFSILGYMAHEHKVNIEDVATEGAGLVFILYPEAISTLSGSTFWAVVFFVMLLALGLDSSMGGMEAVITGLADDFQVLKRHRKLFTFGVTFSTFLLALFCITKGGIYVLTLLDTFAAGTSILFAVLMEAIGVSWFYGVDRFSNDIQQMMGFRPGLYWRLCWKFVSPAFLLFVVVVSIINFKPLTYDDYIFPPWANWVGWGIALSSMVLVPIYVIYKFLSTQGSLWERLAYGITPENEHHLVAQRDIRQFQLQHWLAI
# human Peroxisome Proliferator-activated Receptor alpha (PPARa), PPARA (gene 5465), sequence (Q07869 whole entry, looked up): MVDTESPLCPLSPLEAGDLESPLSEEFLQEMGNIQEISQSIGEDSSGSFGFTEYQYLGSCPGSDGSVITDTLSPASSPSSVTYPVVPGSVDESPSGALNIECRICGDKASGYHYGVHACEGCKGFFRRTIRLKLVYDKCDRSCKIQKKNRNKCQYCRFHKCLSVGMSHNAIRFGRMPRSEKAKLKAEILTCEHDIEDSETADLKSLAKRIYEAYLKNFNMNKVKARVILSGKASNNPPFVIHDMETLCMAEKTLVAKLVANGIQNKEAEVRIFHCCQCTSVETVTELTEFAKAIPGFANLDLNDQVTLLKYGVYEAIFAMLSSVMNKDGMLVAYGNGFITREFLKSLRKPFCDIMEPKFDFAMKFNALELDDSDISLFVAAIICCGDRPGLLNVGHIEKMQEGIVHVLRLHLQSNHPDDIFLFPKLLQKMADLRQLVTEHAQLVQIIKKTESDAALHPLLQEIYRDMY
# chimpanzee Androgen Receptor (AR), AR (gene 747460), sequence (O97775 whole entry, looked up): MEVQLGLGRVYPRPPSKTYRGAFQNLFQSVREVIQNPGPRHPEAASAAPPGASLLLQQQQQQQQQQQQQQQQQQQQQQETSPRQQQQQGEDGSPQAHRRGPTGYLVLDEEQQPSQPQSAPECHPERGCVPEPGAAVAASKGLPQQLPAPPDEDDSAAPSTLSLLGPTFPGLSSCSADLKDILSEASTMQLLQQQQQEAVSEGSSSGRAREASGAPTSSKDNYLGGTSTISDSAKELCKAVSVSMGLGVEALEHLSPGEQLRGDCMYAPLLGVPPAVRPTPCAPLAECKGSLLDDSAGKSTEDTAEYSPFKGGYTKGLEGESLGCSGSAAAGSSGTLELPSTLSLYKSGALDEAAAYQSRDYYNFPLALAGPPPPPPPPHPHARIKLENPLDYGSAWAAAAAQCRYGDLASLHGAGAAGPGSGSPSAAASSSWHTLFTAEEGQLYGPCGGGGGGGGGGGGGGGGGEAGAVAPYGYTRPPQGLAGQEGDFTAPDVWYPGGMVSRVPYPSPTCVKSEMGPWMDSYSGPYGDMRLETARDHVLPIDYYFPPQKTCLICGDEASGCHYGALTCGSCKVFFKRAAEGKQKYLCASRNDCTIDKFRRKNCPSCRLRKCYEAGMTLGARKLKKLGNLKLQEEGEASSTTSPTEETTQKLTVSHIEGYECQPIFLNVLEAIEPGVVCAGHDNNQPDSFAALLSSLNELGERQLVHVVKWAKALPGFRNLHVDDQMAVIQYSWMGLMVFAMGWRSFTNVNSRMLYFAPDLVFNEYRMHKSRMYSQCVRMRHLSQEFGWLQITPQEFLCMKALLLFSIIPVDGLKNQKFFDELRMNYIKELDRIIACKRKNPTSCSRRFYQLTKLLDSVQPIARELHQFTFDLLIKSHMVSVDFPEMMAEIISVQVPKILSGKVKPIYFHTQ
structure (smiles),measurement,setting,value
CCCCCCCCCCCCCCCCCC[N+](C)(C)C,AC50,[1],3.68 µM (active)
same,AC50,[2],2.93 µM (active)
Cc1cc(O)cc(C)c1Cl,outcome,[3],inactive
CC(=O)CCc1ccccc1,outcome,[1],inactive
Cc1cc(-n2nc3ccc(Cl)cc3n2)c(O)c(C(C)(C)C)c1,AC50,[4],0.741 µM (active)
CCCCC(CC)COC(=O)CS (centres undefined),outcome,[3],inactive
same,outcome,[5],inactive
O=C1NC(=O)[C@@H]2CC=CC[C@H]12,outcome,[2],inactive
Cc1cc2nc3c(=O)[nH]c(=O)nc-3n(C[C@H](O)[C@H](O)[C@H](O)CO)c2cc1C,outcome,[6],inactive
CN(C)Cc1cc(C(C)(C)C)c(O)c(C(C)(C)C)c1,AC50,[7],2.98 µM (active)
same,outcome,[8],inactive
same,outcome,[9],inactive
same,outcome,[10],inactive
same,outcome,[11],inactive
same,AC50,[12],24.1 µM (active)
same,AC50,[13],15 µM (active)
same,AC50,[14],0.0258 µM (active)
same,outcome,[15],inactive
same,outcome,[16],inactive
same,outcome,[17],inactive
same,AC50,[18],15 µM (active)
same,outcome,[19],inactive
CCCOCCC,outcome,[1],inactive
CCCCCCC1CCC(=O)O1 (centres undefined),outcome,[20],inactive
same,outcome,[3],inactive
Sc1nc2ccccc2s1,outcome,[3],inactive
same,outcome,[5],inactive
CN(C)c1ccc(C(c2ccccc2)c2ccc(N(C)C)cc2)cc1,AC50,[2],31.7 µM (active)
same,AC50,[5],25.3 µM (active)
CCOC(=O)c1ccccc1,outcome,[20],inactive
CCCCCC[C@@H](O)C/C=C\CCCCCCCC(=O)O,AC50,[3],36.8 µM (active)
same,outcome,[6],inactive
C=C1CC[C@H]2C[C@@H]1C2(C)C,outcome,[20],inactive
Oc1cccc2ccccc12,AC50,[2],21 µM (active)
same,outcome,[5],inactive
COC(=O)/C=C\C(=O)OC,outcome,[4],inactive
CC[N+](CC)(CC(=O)Nc1c(C)cccc1C)Cc1ccccc1,outcome,[4],inactive
Cc1cc(C)c(S(=O)(=O)O)cc1N=Nc1cc(S(=O)(=O)O)c2ccccc2c1O,AC50,[5],13.1 µM (active)
CCCCCC1CCCC(=O)O1 (centres undefined),outcome,[4],inactive
COC(=O)[C@]1(C)CCC[C@@]2(C)[C@H]1CC=C1C=C(C(C)C)CC[C@@H]12,outcome,[6],inactive
CC1(C)S[C@@H]2[C@H](NC(=O)[C@H](N)c3ccccc3)C(=O)N2[C@H]1C(=O)O,AC50,[1],12.5 µM (active)
same,outcome,[7],inactive
same,outcome,[8],inactive
same,outcome,[9],inactive
same,outcome,[10],inactive
same,AC50,[11],1.61 µM (active)
same,AC50,[12],0.0814 µM (active)
same,outcome,[13],inactive
same,outcome,[14],inactive
same,outcome,[15],inactive
same,AC50,[16],3.57 µM (active)
same,outcome,[17],inactive
same,outcome,[18],inactive
same,outcome,[19],inactive
